PRC2 inh: blocks human EZH2/PRC2 H3K27 methylation; DELFIA TRF, 1 h; 57,000 tested, 0.35% active; Q15910; inhibition, % at 12.5 µM;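 active = mean inhibition of replicates at least 50% and every single replicate also reaching 50%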;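 also: dimethyl H3K27 on biotinylated H3 21-44 peptide detected by antibody; plate controls were median neutral control wells for no effect and median positive control wells for full effect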
* = called active by the depositor. The entries come from a sample that favours hits as a whole.

SMILES	PRC2 inh
COc1ccc(-c2csc3ncn(CC(=O)Nc4sc5c(c4C#N)CCC5)c(=O)c23)cc1OC	13
O=C(NO)c1cccc(C(=O)N/N=C/c2ccc(F)cc2)c1	1
O=C1O[C@@H](c2ccccc2)[C@@H](c2ccccc2)N2[C@@H](c3ccccc3OCCO)[C@]3(C(=O)Nc4ccc(C#CC5(O)CCCCCC5)cc43)[C@@H](C(=O)O)[C@H]12	73*
O=C1CC(=Nc2ccc(F)c(C(F)(F)F)c2)c2ccccc2C1=O	3
C[C@H]1CN([C@@H](C)CO)S(=O)(=O)c2ccc(C3=CCCC3)cc2O[C@@H]1CN(C)C(=O)CC1CC1	9
C[C@@H]1CC[C@]2(C)[C@H](CC[C@@H](O)[C@]2(C)O)[C@@]1(C)CC/C(=C/CO)CO	87*
CS(=O)(=O)N(CC(=O)Nc1ccc(Cl)c(C(F)(F)F)c1)c1cccc(C(F)(F)F)c1	22
CC(NS(=O)(=O)c1ccc(F)cc1)C(=O)Nc1ccc(F)c(Cl)c1 (centres undefined)	18
Cc1ccc(NC(=O)CN(C)S(=O)(=O)c2ccccc2)c(C)c1	-4
